Test results from publication PMC5540273 (PLoS ONE, 2017).

Each compound was assayed on T1, MST3. Conditions: concentration: 1 μM, replicates: in singlicate; n = 1.
T1 construct: gene STK24
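Further: KINOMEscan kinase panel screen.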

SMILES | %Inh [%]
N#CC1(c2cccc(C(=O)Nc3cccc(Oc4ccc5nc(NC(=O)C6CC6)sc5n4)c3)c2)CC1 | 0
O=C(Nc1n[nH]c2nc(-c3ccccc3)ccc12)C1CC1 [SB-708999] | 3
CC(C)c1nc(-c2cccc(NS(=O)(=O)c3c(F)cccc3F)c2)c(-c2ccnc(Nc3ccc(N4CCOCC4)nc3)n2)s1.Cl [GSK1723980] | 13
Cl.Cl.NCC(NC(=O)c1cc(-c2cccnc2)c(-c2ccnc3[nH]ccc23)s1)c1ccccc1 (stereo not shown) [GSK1323434] | 0
COC(=O)Nc1nc2cc(Oc3ccc(NC(=O)Nc4cccc(SC)c4)cc3)ccc2[nH]1.Cl [GW697999] | 0
O=C(Nc1n[nH]c2nc(-c3ccccc3O)ccc12)C1CC1 [SB-711880] | 0
O=C(Nc1n[nH]c2cc(-c3cccs3)ccc12)C1CC1 [SB-731284] | 7
O=C(Nc1c(F)cccc1F)c1cc(C(=O)c2ccccc2F)c[nH]1 [GSK1326180] | 0
Cc1ccc(Nc2ccnc(Nc3ccc(C)c(F)c3)n2)cc1O.Cl [GW582868] | 0
COc1cccc(-c2nc(-c3ccccc3)[nH]c2-c2ccncc2)c1 [SB-610250] | 0
CCn1cnc2c(NCc3ccccc3)ncnc21 [SKF-96418] | 5
Cl.Cl.NC(CNC(=O)c1cc(Br)c(-c2ccnc3[nH]ccc23)s1)c1ccccc1 (stereo not shown) [GSK1322949] | 5
CN(c1ccc(F)c(NC(=O)c2cccc(OC(C)(C)C#N)c2Cl)c1)c1ccc2nc(NC(=O)C3CC3)sc2n1 | 0
Fc1cc(Cl)ccc1Nc1ccnc2cc(-c3ccc(CN4CCOCC4)o3)ccc12 [GW560109] | 0
COc1cc(Nc2ccnc3cc(-c4ccncc4)ccc23)cc(OC)c1OC.Cl [GW494610] | 0
Cc1ccc(O)cc1Nc1ccnc2cc(-c3ccc(CN4CCCCC4)o3)ccc12 [GW557777] | 17
Nc1ncc(-c2ccc3nccc(-c4ccncc4)c3c2)cc1S(=O)(=O)N1CCCCC1 [GSK1693850] | 29
COc1ccc(C)c(Nc2ccnc(Nc3ccc(-c4cnc[nH]4)cc3)n2)c1.Cl [GW784041] | 17
Fc1cc(Cl)ccc1Nc1ccnc2cc(-c3ccc(CN4CCSCC4)o3)ccc12 [GW560106] | 0

SMILES | %Inh [%]
Cc1ccc(NC(=O)c2ccnc(N3CCCCC3)c2)cc1-c1ccc(C(=O)NCC2CC2)cc1 [GW775610] | 30
CCOc1nccc(-c2c(-c3ccc(F)cc3)ncn2C2CCNCC2)n1 [SB-249175] | 13
O=C(O)C(F)(F)F.O=c1[nH]ccc2nc(N[C@@H]3CCNC3)nc(Nc3ccc4c(c3)S(=O)(=O)CC4)c12 [GSK2181306] | 96.6
c1ccc(Oc2ccc(Nc3ccnc4cc(-c5ccc(CN6CCCCC6)o5)ccc34)cc2)nc1 [GW567143] | 4
Cc1ccc(C)c(NC(=O)Nc2ccc(C)c(-c3ccc(C(=O)Nc4ccncc4)cc3)c2)c1 [GSK1398473] | 0
Cn1cc(-c2cnc(N)c3c(-c4ccc5c(c4)CCN5C(=O)Cc4ccccc4)csc23)cn1 [GSK2593074] | 7
O=C(O)C(F)(F)F.O=c1[nH]ccc2nc(N[C@@H]3CCNC3)nc(Nc3cc(Cl)cc(Cl)c3)c12 [GSK2188764] | 85
Cl.O=C(Nc1ccc(Oc2ccc3[nH]c(NC(=O)c4ccco4)nc3c2)cc1)Nc1cc(C(F)(F)F)ccc1F [GW683134] | 8
Cc1cccc(Nc2nc(NCCN)ncc2C(N)=O)c1 [GSK1292139] | 23
CC(C)NCC(Cc1ccccc1)NC(=O)c1cc(Br)c(-c2ccnc3[nH]ccc23)s1.Cl.Cl (stereo not shown) [GSK1383281] | 0
Nc1cccc(-c2ccc3c(N)n[nH]c3c2)c1 [GSK2193613] | 21
COc1cc(Nc2nccc(N3CCC(NS(=O)(=O)c4ccc(NC(C)=O)cc4)CC3)n2)cc(OC)c1OC [GSK1379825] | 0
Cc1nn2c(=O)cc(N3CCO[C@H](C)C3)nc2n1Cc1cccc(Cl)c1Cl [GSK2373693] | 0
CN1CCN(Cc2ccc(NC(=O)Nc3ccc(N(C)c4ccnc(Nc5ccc(CS(C)(=O)=O)cc5)n4)cc3)cc2)CC1.Cl [GW827654] | 68
COC(=O)Nc1nc2ccc(Oc3ccc(CC(=O)Nc4cc(C(F)(F)F)ccc4F)cc3)cc2[nH]1 [GW680903] | 4
COc1ccc(C2=C(Nc3cccc(O)c3)C(=O)NC2=O)cc1 [SB-390766] | 0
CN(C)c1ncnc2nc[nH]c12 [SKF-31736] | 19
Cc1cc(-c2ccnc(Nc3cccc(C#N)c3)n2)cc(C)c1O [GSK1440913] | 6
